Assay results as given in PubChem BioAssay (NCATS).
Records with an inconclusive call do not appear. Active and inactive are the calls of the source. Unless noted, calls follow the shape of the dose curve; as a rule, active = well fitted curve in the direction sought with a large enough effect; inconclusive = small, poorly fitted or top-dose-only effect, or another doubt; inactive = no such curve, though single readings can be large; an effect the other way counts as inactive or inconclusive.

How the values were obtained:
[1] = Inducers of the Endoplasmic Reticulum Stress Response (ERSR) in human glioma: Validation (AID 504836); also: 0% is about no effect
Method in brief: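 Stably transfected U87-MG glioma cells carrying a GRP78-based luciferase sensor; 16 h compound incubation. Luminescence end-point read 10 min after Bright-Glo addition at room temperature.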

[2] = Nrf2 qHTS screen for inhibitors: Validation (AID 493153; active = well fitted inhibition curve with a large enough effect in the main read-out, with a control signal flat, not every such curve was filed as active); settings: viability change: measured here: cytotoxicity max response
Method in brief: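 A549 ARE_Fluc, 5% FBS OPTI-MEM; cpd titration, 18-24 h, 37°C/5% CO2. Read 1: CellTiter-Fluor (Ex 405/Em 525), cytotox. Read 2: luciferase lum, Nrf2 activity.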

[3] = qHTS for Inhibitors of Cell Surface uPA Generation: Validation Assay (AID 493164);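 also: RAW 264.7 macrophage cells exposed to compound for 18 h; 0% is about no effect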
Method in brief: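 ATP-Lite luminescence read-out: ATP remains high when uPA activity-dependent LF translocation into the cytoplasm is blocked. RAW 264.7 cells, 18 h compound exposure at 37 C; 7-point titration, 2.45 nM to 38.3 uM final.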

[4] = molecular target: Peptidyl-prolyl cis-trans isomerase NIMA-interacting 1 (Homo sapiens) (UniProt Q13526); assay: qHTS Validation Assay to Find Inhibitors of Pin1 (AID 504536; active = well fitted inhibition curve with a large enough effect in the polarisation, with a control signal flat, not every such curve was filed as active; the % refers to the polarisation;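 also: 0% = full Pin1 enzyme wells and -100% = no-enzyme wells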)
Method in brief: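 Fluorescence polarization competition: compounds (titration) displace HiFluor-488-labeled Pin1-1b peptide from Pin1 (0.3 uM final) in pH 7.5 HEPES buffer with DTT, 10 min at room temperature; %Activity normalized to no-enzyme wells, curves fitted.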

[5] = molecular target: Phosphoglycerate kinase, glycosomal (Trypanosoma brucei brucei) (UniProt P07378); assay: qHTS Validation Assay to Find Inhibitors of Phosphoglycerate Kinase (AID 504547);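 also: control wells lack PGK and mark full inhibition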
Method in brief: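 Compounds are pinned into the substrate/PGK mixture, and GAPDH (100nM final) is added to start the reaction by producing 1,3-BPG. After 60 minutes at room temperature, Kinase-Glo Plus is added and luminescence is measured 10 minutes later.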

[6] = molecular target: phosphoglycerate mutase (Leishmania major) (UniProt Q4Q090); assay: qHTS Validation Assay to Find Inhibitors of Phosphoglycerate Mutase (AID 504548); also: series mostly up to about 58 µM; % is scaled to controls: 0 for no effect and ±100 for the full control effect
Method in brief: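 Lm PGAM at 1.25 nM final with substrate in 100 mM TEA pH 7.6, 5 mM MgCl2, 0.01% Tween-20; 45 min at room temperature. Kinase-GloPlus added, 10 min, end-point luminescence read.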

[7] = molecular target: Ubiquitin carboxyl-terminal hydrolase 1 (Homo sapiens) (UniProt O94782); assay: Inhibitors of USP1/UAF1: Pilot qHTS (AID 504865);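 also: rhodamine fluorescence freed from ubiquitin-rhodamine substrate followed over time; top concentration of the series differs between compounds; % is scaled to controls: 0 for no effect and ±100 for the full control effect; nearly all actives have a fitted effect of over 35% in size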
Method in brief: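 USP1/UAF1 complex (1nM) preincubated with compound 15 min at room temperature, then Ub-Rho substrate (150nM final) added. Fluorescence read kinetically at 480/540 nm, 6 reads every 60 seconds. Buffer: 50mM HEPES pH 7.8, 0.5mM EDTA, 0.1 mg/ml BSA, 1mM TCEP, 0.01% Tween-20.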

[8] = qHTS for Inhibitors of ATXN expression: Validation of Cytotoxic Assay (AID 588349); also: % is scaled to controls: 0 for no effect and ±100 for the full control effect
Method in brief: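 Titrated compounds are added to cultured HEK293 cells, which are then held at 37 degrees C for 72 hr; loss of intracellular ATP, measured with CellTiter Glo, indicates toxicity.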

[9] = qHTS for Inhibitors of ATXN expression: Validation (AID 588378); also: series mostly up to about 57 µM; % is scaled to controls: 0 for no effect and ±100 for the full control effect; nearly all actives have a fitted effect of over 75% in size
Method in brief: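 Luminescence from an ATXN2-FFLuc reporter in HEK293 cells served as read-out after 24 h compound treatment at 37 degrees C; CellTiter-Fluor fluorescence was recorded first to assess viability.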

[10] = molecular target: Galactokinase (Homo sapiens) (UniProt P51570); assay: qHTS Validation Assay for Inhibitors of Human Galactokinase (GALK) (AID 493189); also: 0% is about no effect
Method in brief: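 GALK (5 nM) with 35 uM ATP and 100 uM galactose in HEPES pH8.0, MgCl2, NaCl, DTT, BSA; 1 h at room temperature. Residual ATP read by Kinase-Glo Plus luminescence after 10 min.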

[11] = Validation screen for small molecules that induce DNA re-replication in SW480 colon adenocarcinoma cells (AID 504364); also: 0% is about no effect
Method in brief: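 Image-based qHTS: compounds were incubated with SW480 cells for 48 hr, nuclei stained with Hoechst, and per-nucleus fluorescence intensity scanned to flag cells with excess DNA content.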

[12] = molecular target: Bile acid receptor (Homo sapiens) (UniProt Q96RI1); assay: qHTS assay for small molecule antagonists of farnesoid X receptor signaling (AID 588526; calls by dose curve; also: % is scaled to controls: 0 for no effect and ±100 for the full control effect)
Method in brief: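 Antagonist mode: titrated compounds tested against chenodeoxycholic acid stimulation (normalized to 50 uM CDCA and DMSO) in GeneBLAzer HEK293T cells for 16 h. Beta-lactamase read by CCF4 fluorescence; IC50 from Hill fits.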

[13] = molecular target: Glucocorticoid receptor (Homo sapiens) (UniProt P04150); assay: qHTS assay for small molecule agonists of glucocorticoid receptor signaling (AID 588532; active = well fitted curve in the direction sought with a large enough effect in the signal ratio, with a control signal flat; the % refers to the signal ratio;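 also: 100% = dexamethasone at 0.1 µM and 0% = DMSO only wells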); settings: HeLa MMTV-bla, beta-lactamase ratio, agonist, 18 h; stronger effect = higher value; percent of dexamethasone control, DMSO zero
Method in brief: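 Cells were plated and rested 3-5 h at 37 C, compounds were added in titration and incubated 18 h, then CCF4 substrate was loaded for 2 h at RT before reading blue/green fluorescence. EC50 came from Hill-equation fitting.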

[14] = molecular target: Glucocorticoid receptor (Homo sapiens) (UniProt P04150); assay: qHTS assay for small molecule antagonists of glucocorticoid receptor signaling (AID 588533; active = well fitted inhibition curve with a large enough effect in the signal ratio, with a control signal flat, not every such curve was filed as active; the % refers to the signal ratio;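 also: cells stimulated with 2 nM dexamethasone as agonist; % is scaled to controls: 0 for no effect and ±100 for the full control effect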)
Method in brief: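 Antagonist-mode qHTS: compound titrations added to GRE-bla HeLa cells, then dexamethasone 2 nM final; 18 h, 37 C. CCF4 FRET fluorescence normalized to dexamethasone and DMSO; IC50 from Hill fit.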

[15] = molecular target: Thyrotropin-releasing hormone receptor (Homo sapiens) (UniProt P34981); assay: qHTS for Small Molecule Agonists and Allosteric Enhancers of Human TRH Receptor: Validation Screen for Agonists (AID 493127;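 active = calcium activation more than 3 SD above the typical response in the agonist read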;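 also: intracellular calcium rise by fluo-8 fluorescence before TRH EC20 addition; 0% is about no effect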); settings: TRH receptor agonist cell assay; at 2 µM; stronger effect = higher value
Method in brief: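 Compounds are added by online pintool to dye-loaded TRHR cells while fluorescence is recorded every second. A rise in calcium signal during the agonist read marks activation; a later 10 nM TRH addition (EC20) serves the separate enhancer mode.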

Chain of Peptidyl-prolyl cis-trans isomerase NIMA-interacting 1 (Homo sapiens) (Q13526 whole entry, looked up): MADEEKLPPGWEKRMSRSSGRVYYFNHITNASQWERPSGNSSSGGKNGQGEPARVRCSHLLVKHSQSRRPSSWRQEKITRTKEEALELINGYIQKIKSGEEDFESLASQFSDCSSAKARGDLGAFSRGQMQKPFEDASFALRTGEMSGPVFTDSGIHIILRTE
Chain of Galactokinase (Homo sapiens) (P51570 whole entry, looked up): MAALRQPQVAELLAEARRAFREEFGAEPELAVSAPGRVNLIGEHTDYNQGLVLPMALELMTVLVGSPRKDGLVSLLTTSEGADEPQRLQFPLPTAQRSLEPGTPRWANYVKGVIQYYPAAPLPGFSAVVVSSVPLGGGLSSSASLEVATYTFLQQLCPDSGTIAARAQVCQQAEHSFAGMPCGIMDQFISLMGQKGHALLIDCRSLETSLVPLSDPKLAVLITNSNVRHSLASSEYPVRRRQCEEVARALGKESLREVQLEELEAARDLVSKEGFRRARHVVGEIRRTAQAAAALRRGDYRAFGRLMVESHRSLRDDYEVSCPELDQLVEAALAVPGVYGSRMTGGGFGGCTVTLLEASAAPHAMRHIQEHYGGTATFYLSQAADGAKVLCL
Chain of Phosphoglycerate kinase, glycosomal (Trypanosoma brucei brucei) (P07378 whole entry, looked up): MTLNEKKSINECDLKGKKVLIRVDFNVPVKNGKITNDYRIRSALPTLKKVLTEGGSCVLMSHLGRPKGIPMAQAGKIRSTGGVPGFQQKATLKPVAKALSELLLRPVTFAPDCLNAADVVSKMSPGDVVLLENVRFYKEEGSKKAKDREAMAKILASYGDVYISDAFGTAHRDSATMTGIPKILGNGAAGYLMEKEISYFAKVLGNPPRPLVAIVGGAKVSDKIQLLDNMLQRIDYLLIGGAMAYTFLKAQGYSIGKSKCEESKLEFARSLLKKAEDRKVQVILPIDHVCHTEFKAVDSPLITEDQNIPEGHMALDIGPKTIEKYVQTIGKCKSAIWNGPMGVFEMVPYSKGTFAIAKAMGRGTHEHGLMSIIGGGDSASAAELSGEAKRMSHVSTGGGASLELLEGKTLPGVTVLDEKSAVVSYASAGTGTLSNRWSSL
Chain of Ubiquitin carboxyl-terminal hydrolase 1 (Homo sapiens) (O94782 whole entry, looked up): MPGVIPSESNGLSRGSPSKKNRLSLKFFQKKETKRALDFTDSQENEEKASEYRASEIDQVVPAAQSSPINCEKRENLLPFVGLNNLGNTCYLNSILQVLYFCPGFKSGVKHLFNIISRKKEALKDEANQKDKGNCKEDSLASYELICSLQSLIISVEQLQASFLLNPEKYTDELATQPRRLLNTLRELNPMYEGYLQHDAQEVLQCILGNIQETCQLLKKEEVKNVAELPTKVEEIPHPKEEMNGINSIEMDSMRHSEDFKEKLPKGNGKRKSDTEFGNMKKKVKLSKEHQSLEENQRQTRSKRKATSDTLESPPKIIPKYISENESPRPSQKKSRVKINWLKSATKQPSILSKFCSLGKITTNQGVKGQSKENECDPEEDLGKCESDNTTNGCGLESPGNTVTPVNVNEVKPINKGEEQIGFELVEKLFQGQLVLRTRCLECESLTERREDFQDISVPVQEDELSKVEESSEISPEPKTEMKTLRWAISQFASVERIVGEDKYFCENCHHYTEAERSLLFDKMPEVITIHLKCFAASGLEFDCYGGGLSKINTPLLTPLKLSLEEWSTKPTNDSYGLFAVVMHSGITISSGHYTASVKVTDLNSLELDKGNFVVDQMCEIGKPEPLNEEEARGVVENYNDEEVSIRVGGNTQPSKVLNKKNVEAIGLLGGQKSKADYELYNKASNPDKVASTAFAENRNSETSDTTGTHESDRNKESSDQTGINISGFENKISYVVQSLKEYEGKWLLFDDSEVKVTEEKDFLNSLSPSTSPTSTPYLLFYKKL
Chain of phosphoglycerate mutase (Leishmania major) (Q4Q090 1-553): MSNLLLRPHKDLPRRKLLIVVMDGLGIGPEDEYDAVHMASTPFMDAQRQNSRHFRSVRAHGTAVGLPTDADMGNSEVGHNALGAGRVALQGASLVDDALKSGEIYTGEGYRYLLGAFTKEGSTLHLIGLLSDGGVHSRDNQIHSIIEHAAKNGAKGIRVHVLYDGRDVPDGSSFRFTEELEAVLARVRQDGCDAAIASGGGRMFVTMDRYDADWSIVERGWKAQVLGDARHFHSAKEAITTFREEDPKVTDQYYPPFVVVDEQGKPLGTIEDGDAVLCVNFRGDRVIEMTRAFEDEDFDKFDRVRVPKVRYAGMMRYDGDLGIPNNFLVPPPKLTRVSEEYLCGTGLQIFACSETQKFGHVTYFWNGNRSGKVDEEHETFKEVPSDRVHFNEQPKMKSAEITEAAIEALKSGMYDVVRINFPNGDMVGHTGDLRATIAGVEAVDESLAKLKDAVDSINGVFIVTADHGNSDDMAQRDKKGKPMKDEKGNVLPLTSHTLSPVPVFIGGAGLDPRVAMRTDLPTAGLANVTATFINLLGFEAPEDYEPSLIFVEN
Chain of Thyrotropin-releasing hormone receptor (Homo sapiens) (P34981 whole entry, looked up): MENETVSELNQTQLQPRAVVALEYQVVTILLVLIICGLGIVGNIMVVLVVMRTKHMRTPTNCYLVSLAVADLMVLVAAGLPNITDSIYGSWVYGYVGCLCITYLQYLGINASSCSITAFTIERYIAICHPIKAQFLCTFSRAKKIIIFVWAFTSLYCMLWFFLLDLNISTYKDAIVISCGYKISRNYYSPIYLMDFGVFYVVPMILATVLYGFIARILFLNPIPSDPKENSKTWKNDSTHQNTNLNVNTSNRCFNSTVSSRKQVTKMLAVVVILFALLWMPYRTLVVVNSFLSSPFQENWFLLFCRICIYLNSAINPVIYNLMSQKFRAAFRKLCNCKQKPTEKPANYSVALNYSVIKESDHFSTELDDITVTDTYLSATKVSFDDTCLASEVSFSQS
Chain of Glucocorticoid receptor (Homo sapiens) (P04150 whole entry, looked up): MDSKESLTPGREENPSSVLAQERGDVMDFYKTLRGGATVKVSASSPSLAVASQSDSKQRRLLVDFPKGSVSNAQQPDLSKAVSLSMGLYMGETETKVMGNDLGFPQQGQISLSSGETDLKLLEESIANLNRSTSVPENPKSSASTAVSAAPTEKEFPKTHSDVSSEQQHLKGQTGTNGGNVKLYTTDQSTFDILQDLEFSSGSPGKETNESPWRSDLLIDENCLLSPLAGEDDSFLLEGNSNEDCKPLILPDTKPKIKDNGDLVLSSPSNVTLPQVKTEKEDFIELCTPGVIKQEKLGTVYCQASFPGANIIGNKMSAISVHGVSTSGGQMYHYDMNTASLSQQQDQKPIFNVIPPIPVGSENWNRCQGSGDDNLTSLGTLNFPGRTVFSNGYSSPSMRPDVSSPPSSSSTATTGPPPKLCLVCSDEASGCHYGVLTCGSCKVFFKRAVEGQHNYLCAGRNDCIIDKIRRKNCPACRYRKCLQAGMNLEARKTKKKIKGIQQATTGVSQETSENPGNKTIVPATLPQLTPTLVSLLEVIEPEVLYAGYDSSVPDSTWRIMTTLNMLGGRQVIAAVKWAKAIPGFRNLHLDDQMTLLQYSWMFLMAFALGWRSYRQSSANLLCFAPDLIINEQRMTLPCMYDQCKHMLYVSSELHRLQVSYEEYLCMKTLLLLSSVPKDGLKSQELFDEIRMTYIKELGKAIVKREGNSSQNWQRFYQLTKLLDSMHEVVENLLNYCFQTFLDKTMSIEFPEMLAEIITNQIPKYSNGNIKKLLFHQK
Chain of Bile acid receptor (Homo sapiens) (Q96RI1 whole entry, looked up): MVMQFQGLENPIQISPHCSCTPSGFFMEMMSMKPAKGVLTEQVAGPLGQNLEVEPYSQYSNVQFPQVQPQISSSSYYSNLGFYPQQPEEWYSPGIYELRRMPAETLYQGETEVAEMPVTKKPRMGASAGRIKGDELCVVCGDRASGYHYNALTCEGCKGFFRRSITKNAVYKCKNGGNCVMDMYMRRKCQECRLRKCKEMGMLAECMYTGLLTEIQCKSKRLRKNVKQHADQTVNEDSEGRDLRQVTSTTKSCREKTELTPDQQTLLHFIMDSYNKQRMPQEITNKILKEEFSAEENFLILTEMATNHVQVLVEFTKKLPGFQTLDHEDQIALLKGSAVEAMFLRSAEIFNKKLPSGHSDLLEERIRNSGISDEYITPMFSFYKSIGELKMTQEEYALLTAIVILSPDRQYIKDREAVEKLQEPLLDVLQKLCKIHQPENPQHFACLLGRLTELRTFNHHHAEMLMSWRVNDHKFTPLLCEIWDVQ

CCN(CC)CCn1c(=O)c(Cc2ccc(OC)cc2)nc2ccccc21
inactive: Potency [1]

CC(C)(Sc1ccc(CCN(CCCCC2CCCCC2)C(=O)NC2CCCCC2)cc1)C(=O)O
inactive: Potency [1]

CC[C@@H](C(N)=O)N1CCCC1=O
0%: viability change [2]
inactive: outcome [2] | outcome [3] | outcome [4] | outcome [5] | outcome [6] | Potency [1] | Potency [7] | outcome [8] | Potency [9]

CCn1cc(C(=O)O)c(=O)c2cc3c(cc21)OCO3
inactive: Potency [1]

C[C@]12N[C@H](Cc3ccccc31)c1ccccc12
inactive: outcome [2] | outcome [3] | outcome [10] | outcome [11] | outcome [4] | outcome [5] | outcome [6] | Potency [1] | Potency [7] | outcome [8] | Potency [9]
0.285%: viability change [2]

Clc1cnc(Oc2ccc(Oc3ncc(Cl)cc3Cl)cc2)c(Cl)c1
inactive: outcome [2] | outcome [3] | outcome [10] | outcome [11] | outcome [4] | outcome [5] | outcome [6] | Potency [1] | Potency [7] | outcome [8] | Potency [9] | outcome [12] | activation [13] -2.42% | Potency [14]
3.25%: viability change [2]

C[N+](C)(C)CC(=O)O
inactive: outcome [10] | outcome [11] | Potency [1] | Potency [7]

CCOC(=O)C(C)Oc1cccc2c(=O)n(CC(=O)Nc3ccc4c(c3)OCCO4)ccc12 (centres undefined)
inactive: Potency [1]

COc1cc2nc(N3CCCN(C)CC3)nc(NC3CCN(Cc4ccccc4)CC3)c2cc1OC
inactive: Potency [1]

CCN(CC)CCNC(=O)c1ccc(NC(C)=O)cc1
inactive: Potency [1]

CN[C@@H](C)[C@H](O)c1ccccc1
inactive: activation [15] 3.19% | outcome [10] | outcome [11]

c1ccc(C2(c3ccccc3)CC2C2=NCCN2)cc1 (centres undefined)
inactive: outcome [2] | outcome [3] | outcome [4] | outcome [5] | outcome [6] | Potency [1] | Potency [7] | outcome [8]
-1.31%: viability change [2]

CC(C[N+](C)(C)C)OC(N)=O (centres undefined)
inactive: Potency [1]

NCCCC(N)(C(=O)O)C(F)F (centres undefined)
inactive: Potency [1]

O=C(N[C@H]1CN2CCC1CC2)c1ccc(Cl)cc1
inactive: outcome [2] | outcome [3] | outcome [4] | outcome [5] | outcome [6] | Potency [1] | Potency [7] | outcome [8] | Potency [9]
-3.51%: viability change [2]

O=C(O)CC[N+](=O)[O-]
inactive: outcome [3] | outcome [10] | outcome [11] | outcome [4] | outcome [5] | outcome [6] | Potency [1] | Potency [7] | outcome [8] | Potency [9]

COc1cc2c(cc1O)CC[C@@H]1[C@@H]2CC[C@]2(C)[C@@H](O)CC[C@@H]12
inactive: Potency [1]

COc1ccc2c(c[n+](C)c3c4cc5c(cc4ccc23)OCO5)c1OC
inactive: activation [15] 0.625% | outcome [3] | outcome [10] | outcome [4] | outcome [5] | Potency [1] | Potency [7]
